WRN helicase inh = inhibitors of human WRN helicase. Q14191. WRN helicase unwinding, fluorescent forked duplex, kinetic. AID 651768. Potency, µM (doses to about 114 µM), most hits filed as inhibitors. hit rate 0.46% among 360,000; note: nearly all actives have a fitted effect of over 55% in size
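Kinetic red-fluorescence monitoring (525/598 nm) tracks WRN helicase activity after 100 nM fluorophore-quencher forked duplex and 2 mM ATP are added to 20 nM enzyme pretreated 15 min at room temperature with compound.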
TCR activator = T cell receptor activation; Potency, µM (top dose mostly 9.22 µM), hits mostly activators; 330,000 tested, under 10 active; primary human leukocytes, anti-CD3, IL-2 HTRF, 48 h
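Using a-CD3 beads without co-stimulation, primary human leukocytes were exposed to compounds for 48 hr. An HTRF IL-2 kit measured the cytokine, with europium-to-d2 energy transfer producing emission at 665nm upon 320nm excitation.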
PI5P4Ka inh = PI5P4K alpha (human) kinase inhibition; P48426; PI5P4Kalpha enzyme, ADP-Glo luminescence, 60 min; stronger effect = lower value; max response, %; hit rate 1.2% among 330,000; active = max response of -50% or lower; inconclusive = between -30% and -50%; inactive = -30% or higher; note: value at the top dose of about 77 µM
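qHTS, 1536-well: enzyme/substrate mix, compound by pin tool, 5 microM ATP final; RT 60 min; ADP-Glo reagents 1 (45 min) then 2 (30 min); luminescence.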
PLK1 PBD block = PLK1 (human) polo-box domain binding inhibition; AID 720504; hit rate 2.8% among 360,000; Plk1 PBD binding of FITC phosphopeptide, fluorescence polarization; P53350; Potency, µM, most hits filed as inhibitors; note: series mostly up to about 57 µM; nearly all actives have a fitted effect of over 65% in size
FEN1 inhibitor = human FEN1 inhibition; P39748; Recombinant FEN1 flap cleavage, fluorescence, 15 min; Potency, µM (highest dose often 114 µM), usual class: inhibitors; hit rate 0.35% among 390,000; note: nearly all actives have a fitted effect of over 65% in size
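Nuclease activity of 10 nM FEN1 was measured after 15 min of room-temperature exposure to titrated compounds, by adding 50 nM flap substrate and reading plates at 0 and 15 min.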
VDR inhibitor = inhibitors of human vitamin D receptor. VDR-SRC2-3 peptide fluorescence polarization, 2 h. AID 504847. Potency, µM, most hits filed as inhibitors. P11473. hit rate 0.93% among 400,000
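FP read-out; VDR + SRC2-3 coactivator peptide; 23 nl compound by pintool; 2 h RT incubation; reagents held at 4 deg C, protected from light.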
Each line names hits and unclear results; the compound was inactive in the other large screens; ! = not confirmed by another sample. Only some compounds are listed: those with a hit (about 3.7% of all), similar ones and a draw of the others. Unless noted, calls come from the whole dose curve; as a rule, active = well fitted curve in the direction sought with a large enough effect; inconclusive = small, poorly fitted or top-dose-only effect, or another doubt; inactive = no such curve, though single readings can be large; an effect the other way counts as inactive or inconclusive.

COc1ccc(S(=O)(=O)CCC(=O)N2CCN(c3ccc([N+](=O)[O-])cc3)CC2)cc1	none
CCOC(=O)c1c(C)oc2c1c(C=NCCC(=O)O)c(O)c1ccccc12	none
COCCn1c(SCCCC(=O)c2ccc(Br)cc2)nnc1-c1ccncc1	none
CC1(C)Nc2cccc3c(N=Nc4ccc(N=Nc5ccccc5)c5ccccc45)ccc(c23)N1	none (no result: WRN helicase inh, TCR activator, PI5P4Ka inh, PLK1 PBD block, VDR inhibitor)
CC1=C(C(=O)Nc2cccc(Cl)c2)C2(CCCCCC2)OC1=O	none (no result: WRN helicase inh, TCR activator, PI5P4Ka inh, PLK1 PBD block)
O=[N+]([O-])c1c(Nc2ccccc2O)ccc2nonc12	none
CN1CCN(c2ncc3ncc(=O)n(-c4ccccc4)c3n2)CC1	none (no result: WRN helicase inh, TCR activator, PI5P4Ka inh, PLK1 PBD block, FEN1 inhibitor)
O=S(=O)(O)c1cccc2c(N=Nc3ccc(O)c4ncccc34)cccc12	WRN helicase inh 22µM, PI5P4Ka inh -81, PLK1 PBD block 21µM, FEN1 inhibitor inconclusive
Cc1cccc(N2CCN(S(=O)(=O)c3ccc4c(c3)NC(=O)CO4)CC2)c1C	PLK1 PBD block 27µM
O=C(N/N=C/c1c[nH]c2ccccc12)c1cc(-c2ccc3ccccc3c2)n[nH]1	WRN helicase inh inconclusive, PI5P4Ka inh -57
CC(C)[C@H](NC(=O)c1ccccc1Cl)C(=O)Nc1nc(-c2ccccn2)cs1	none
Cc1ccccc1-c1nn2c(=O)cc(CN3CCN(C(=O)/C=C/c4ccccc4)CC3)nc2s1	none (no result: WRN helicase inh, TCR activator, PI5P4Ka inh, PLK1 PBD block)
CCC(=O)Nc1ccc(C(=O)COC(=O)c2nc3nccc(C)n3n2)cc1	WRN helicase inh inconclusive, PI5P4Ka inh -90, PLK1 PBD block inconclusive, FEN1 inhibitor inconclusive
CC1CC=CC2C1C(=O)N(Cc1ccccc1)C2c1ccc(F)c(-c2ccc(N(C)C)cc2)c1 (configuration not stated)	none (no result: WRN helicase inh, TCR activator, PI5P4Ka inh, PLK1 PBD block)
CCCC(NC(=O)CCl)c1ccccc1 (configuration not stated)	none
CC(C)OCCCNC(=O)c1ccc2c(c1)N(Cc1c(F)cccc1Cl)C(=O)c1ccccc1S2	none (no result: WRN helicase inh, TCR activator, PI5P4Ka inh, PLK1 PBD block)
O=S(=O)(c1ccc(F)cc1)N1CCN(c2nc(-c3ccccc3)nc3cc(Cl)ccc23)CC1	none (no result: WRN helicase inh, TCR activator, PI5P4Ka inh, PLK1 PBD block)
CCCc1nnc(SCc2cc(=O)c3c(C)cc(C)cc3[nH]2)n1C	none (no result: WRN helicase inh, TCR activator, PI5P4Ka inh, PLK1 PBD block)
Cc1ccc(C2C(C#N)=C(N)Oc3n[nH]c(-c4ccccc4)c32)o1 (configuration not stated)	WRN helicase inh inconclusive, PI5P4Ka inh -67, PLK1 PBD block 3.4µM, VDR inhibitor 25µM
COc1cc2nc(N3CCCN(C)CC3)nc(NC3CCOCC3)c2cc1OC	none (no result: WRN helicase inh, TCR activator, PI5P4Ka inh, PLK1 PBD block, VDR inhibitor)
Cc1cccc(NC(=O)CSC2=Nc3ccccc3C3=NC(CCC(=O)NCc4ccc(F)cc4)C(=O)N23)c1 (configuration not stated)	none (no result: WRN helicase inh, TCR activator, PI5P4Ka inh, PLK1 PBD block)
COc1ccc(CNC(=O)CC(C)S(=O)(=O)c2ccc3c(c2)NC(=O)CO3)cc1 (configuration not stated)	PLK1 PBD block 24µM
COc1cc(OC)c(OC)cc1CN1CCc2nc(Nc3ccc4c(c3)OCCO4)ncc2C1	none (no result: WRN helicase inh, TCR activator, PI5P4Ka inh, PLK1 PBD block)
CCN(CC)c1ccc(C(=C2C=CC(=[N+](CC)Cc3cccc(S(=O)(=O)[O-])c3)C=C2)c2ccc(N(CC)Cc3cccc(S(=O)(=O)O)c3)cc2)cc1	VDR inhibitor 13µM (no result: WRN helicase inh, TCR activator, PI5P4Ka inh, PLK1 PBD block, FEN1 inhibitor)
COC(=O)C1=C(C)OC(N)=C(C#N)C1c1ccccc1F (configuration not stated)	VDR inhibitor inconclusive (no result: PI5P4Ka inh)
CCOc1ccc(-n2c(N)c(C(=O)NCc3cccnc3)sc2=S)cc1	PLK1 PBD block 27µM
Cc1cc2c(cc1S(=O)(=O)N1CCN(c3cccc(C(F)(F)F)c3)CC1)OCC(=O)N2	PLK1 PBD block 21µM, VDR inhibitor inconclusive
COc1ccc(NC(=S)NC(NC(C)=O)C(Cl)(Cl)Cl)c([N+](=O)[O-])c1 (configuration not stated)	PI5P4Ka inh inconclusive, PLK1 PBD block 24µM
O=C(Nc1ccc2nc3n(c(=O)c2c1)CCCC3)c1cccnc1Cl	PLK1 PBD block 18.9µM, VDR inhibitor inconclusive
COc1cccc(C2C(=O)N(C3CCCCC3)CC(=O)N2CCc2ccc(OC)c(OC)c2)c1 (configuration not stated)	none (no result: WRN helicase inh, TCR activator, PI5P4Ka inh, PLK1 PBD block)
O=C1NC(=Nc2ccccc2Cl)S/C1=C\c1cccc([N+](=O)[O-])c1	PLK1 PBD block 27µM, VDR inhibitor inconclusive
Cc1ccc(C(=O)OCC(=O)Nc2ccccc2Cl)c(O)c1	PLK1 PBD block 9.5µM, VDR inhibitor inconclusive
COc1cccc(CNC(=O)C2CCN(S(=O)(=O)c3c(C)nn(C)c3C)CC2)c1	PLK1 PBD block 27µM
